Experimental data from PubChem BioAssay AID720511 (Broad Institute, 2013).
Out of some 350,000 compounds screened, about 1,300 (0.37%) were called active.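 Rule for the calls: active = mean added fluorescence quench of at least 8% versus neutral control, with both replicates also reaching 8%; inconclusive = only one of the mean or replicate conditions met; inactive = mean below 8% and not both replicates reaching 8%.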 What follows is part of a selection rich in actives, with near analogues and random picks from the rest.

Assay: F508del CFTR correction, initial screen, CFBE line, single point (AID 720511);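 note: cells transiently co-express mutant CFTR-F508del with the halide-sensitive YFP; corrector assay measuring rescue of mutant channel to the surface after 24 h compound exposure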
Conditions: CFBE cells, YFP halide quenching, at 7.58 µM, active compounds read high, % fluorescence drop versus neutral controls, stimulated with forskolin plus potentiator P3
In the case of `COc1ccc(C(C)(O)c2nc(-c3ccc(C)c(C)c3)cs2)cc1` (configuration not stated), the activity (quench increase) is reported as 0.543% (inactive).
For `CCC(=O)N1C[C@@H](C)[C@@H](OC)CN(C)C(=O)c2ccc(NC(=O)Nc3ccccc3)cc2OC[C@H]1C`, the activity (quench increase) was -0.0305% (inactive).
For `Cc1ccc(Cl)c(OCC(=O)N2CCc3ccccc3C2)c1`, the activity (quench increase) was 0.464% (inactive).
For `C[C@@H]1CN([C@@H](C)CO)S(=O)(=O)c2ccc(C#Cc3ccc(F)cc3)cc2O[C@H]1CN(C)C(=O)c1ccccn1`, the activity (quench increase) was 9.03% (active).
In the case of `Cc1ccc(S(=O)(=O)Nc2ccc3c(c2)C(=O)N([C@@H](C)CO)C[C@@H](C)[C@H](CN(C)Cc2ccncc2)O3)cc1`, the activity (quench increase) is reported as -0.494% (inactive).
With `C[C@@H]1CCCCO[C@H](CN(C)Cc2ccc(Cl)c(Cl)c2)[C@@H](C)CN([C@@H](C)CO)C(=O)c2cc(NC(=O)Nc3ccccc3)ccc2O1` the activity (quench increase) was 0.025% (inactive).
In the case of `Cc1ccc(C(=O)OCC(=O)N2CC(C)CC(C)C2)cc1S(=O)(=O)N1CCCCC1` (configuration not stated), the activity (quench increase) is reported as 0.347% (inactive).
With `COc1ccc(CNC(=O)COC(=O)c2ccc(C)c(S(=O)(=O)N3CCOCC3)c2)cc1OC` the activity (quench increase) was -3.23% (inactive).
With `Cc1ccc(C(=O)OCC(=O)NCc2cc(C)c(O)c(C)c2)cc1S(=O)(=O)N1CCCCC1` the activity (quench increase) was 9.62% (active).
With `Cc1cc(Nc2ccc(Br)cc2)nc2ccccc12` the activity (quench increase) was 10.3% (active).
For `Cc1cc(C)c(C#N)c(Nc2cccc(Br)c2)n1`, the activity (quench increase) was -5.44% (inactive).
With `C[C@H]1CN([C@@H](C)CO)C(=O)c2ccccc2-c2ccccc2CO[C@@H]1CN(C)C(=O)CCN(C)C` the activity (quench increase) was -0.09% (inactive).
For `O=C(Nc1ccc(F)cc1)N[C@H]1CC[C@H](CCn2cc(C3(O)CCCC3)nn2)O[C@@H]1CO`, the activity (quench increase) was 0.048% (inactive).
With `CC(C)c1cc(C(=O)NC2CCCCCC2)c2ccccc2n1` the activity (quench increase) was 0.503% (inactive).
In the case of `Cc1nc(/N=C(\N)NC(=O)NC2CCCCC2)nc2ccccc12`, the activity (quench increase) is reported as 12.3% (active).
With `O=C(NNC(=O)C(O)c1ccccc1)NC1CCCCC1` (configuration not stated) the activity (quench increase) was -1.37% (inactive).
With `CNC[C@H]1OCCCC[C@@H](C)Oc2ccc(NC(=O)Cc3ccccc3)cc2C(=O)N([C@H](C)CO)C[C@@H]1C` the activity (quench increase) was -0.325% (inactive).
With `CCCNC(=O)N(C)C[C@@H]1Oc2ncc(-c3cccc(C#N)c3)cc2C(=O)N([C@@H](C)CO)C[C@@H]1C` the activity (quench increase) was 0.957% (inactive).
With `O=C(c1cnccn1)N1CC[C@@H]2[C@H](CO)Nc3ccc(-c4cccc(F)c4)cc3[C@@H]21` the activity (quench increase) was 2.08% (inactive).
In the case of `CCOC(=O)C1CCCN(C(=O)c2ccc(C)c(F)c2)CC1` (configuration not stated), the activity (quench increase) is reported as 0.23% (inactive).
In the case of `CCNC(=O)C1CCCN(C(=O)c2ccc(OC)cc2OC)CC1` (configuration not stated), the activity (quench increase) is reported as -1.31% (inactive).
With `CCNC(=O)C1CCCN(C(=O)c2cc(F)ccc2C)CC1` (configuration not stated) the activity (quench increase) was 10% (active).
With `CCCNC(=O)N1[C@H](CO)[C@@H]2c3ccccc3N(C(=O)C3CCOCC3)C[C@@H]21` the activity (quench increase) was 2.24% (inactive).
With `COc1ccc(NC(=O)N(C)C[C@@H]2OCCCC[C@@H](C)Oc3ccc(NS(=O)(=O)c4cn(C)cn4)cc3C(=O)N([C@@H](C)CO)C[C@H]2C)cc1` the activity (quench increase) was 0.433% (inactive).
With `CC(C)(C)NC(=O)NC(=O)COC(=O)Cc1ccc(Cl)cc1Cl` the activity (quench increase) was 1.27% (inactive).
With `CC(C)(C)c1cc(C(=O)NN)n(Cc2ccc(Cl)cc2Cl)n1` the activity (quench increase) was 8.63% (active).
In the case of `Cn1cc(C(=O)c2ccc(Cl)cc2Cl)cc1C(=O)NN`, the activity (quench increase) is reported as -2.38% (inactive).
For `C[C@H]1CN([C@@H](C)CO)C(=O)c2cc(C#CC(C)(C)O)cnc2O[C@H]1CN(C)C(=O)CC1CC1`, the activity (quench increase) was 0.266% (inactive).
For `C[C@H]1CCCCO[C@@H](CN(C)Cc2ccccc2)[C@@H](C)CN([C@@H](C)CO)C(=O)c2cc(NC(=O)CCCN(C)C)ccc2O1`, the activity (quench increase) was -1.18% (inactive).
For `CCCNC(=O)[C@@H]1[C@@H](CO)[C@@H]2Cn3c(ccc(/C=C/c4ccccc4)c3=O)[C@H]1N2CCC`, the activity (quench increase) was 3.14% (inactive).
In the case of `CC(=O)N(C)C[C@H]1Oc2ncc(C#Cc3ccccn3)cc2C(=O)N([C@H](C)CO)C[C@@H]1C`, the activity (quench increase) is reported as 0.118% (inactive).
For `Cc1cc(C)c(/C=C2\C(=O)Nc3ccccc32)[nH]1`, the activity (quench increase) was 10.3% (active).
In the case of `C[C@H]1CN([C@@H](C)CO)C(=O)c2cccc(NC(=O)Nc3ccc(C(F)(F)F)cc3)c2O[C@H]1CN(C)C(=O)NC1CCCCC1`, the activity (quench increase) is reported as 8.85% (active).
In the case of `CCCNC(=O)[C@@H]1[C@@H](CO)[C@@H]2Cn3c(ccc(C4=CCCCC4)c3=O)[C@H]1N2CCC`, the activity (quench increase) is reported as 0.001% (inactive).
With `Cc1ccc(S(=O)(=O)N[C@@H]2CC[C@H](CCn3cc(-c4cccc(F)c4)nn3)O[C@@H]2CO)cc1` the activity (quench increase) was -2.65% (inactive).
In the case of `O=C(Nc1ccc(OC(F)(F)F)cc1)c1ccc2c(c1)no[n+]2[O-]`, the activity (quench increase) is reported as 14.5% (active).
In the case of `COc1ccc2c3c(n(C)c2c1)[C@H](CO)N(S(=O)(=O)c1ccc(C)cc1)CC31CN(C(=O)c2ccccn2)C1`, the activity (quench increase) is reported as 1.98% (inactive).
For `COc1ccccc1CCNC(=O)C(=O)NCCC1CCCCN1S(=O)(=O)c1cccs1` (configuration not stated), the activity (quench increase) was 0.824% (inactive).
With `Cc1ccc(S(=O)(=O)Nc2ccc3c(c2)C(=O)N([C@@H](C)CO)C[C@@H](C)[C@H](CN(C)C(=O)NC(C)C)OCCCC[C@H](C)O3)cc1` the activity (quench increase) was -0.752% (inactive).
In the case of `COc1ccc(-c2cn(CC[C@@H]3CC[C@@H](NS(=O)(=O)c4ccccc4C)[C@H](CO)O3)nn2)cc1`, the activity (quench increase) is reported as 2.94% (inactive).
With `CCS(=O)(=O)N1CCC2(CC1)CN[C@H](CO)c1c2c2ccc(OC)cc2n1C` the activity (quench increase) was 0.371% (inactive).
In the case of `COc1ccc(/C=C2/CCCc3ccccc3C2=O)cc1`, the activity (quench increase) is reported as 14.3% (active).
With `N#C[C@@H]1[C@@H](c2ccccc2)[C@H](CO)N1C(=O)c1cc(Cl)cc(Cl)c1` the activity (quench increase) was -2.95% (inactive).
With `C[C@H]1CN([C@@H](C)CO)C(=O)c2cccc(NS(=O)(=O)c3cccs3)c2O[C@H]1CN(C)Cc1ccc(C(=O)Nc2ccccc2N)cc1` the activity (quench increase) was 0.531% (inactive).
With `CCOc1ccc(NC(=O)CCNC(=O)c2ccc(Br)cc2)cc1` the activity (quench increase) was -1.36% (inactive).
In the case of `COc1ccc(CN(C)C[C@@H]2OCCCC[C@@H](C)Oc3ccc(NC(=O)Nc4ccc(OC)cc4)cc3C(=O)N([C@@H](C)CO)C[C@@H]2C)cc1`, the activity (quench increase) is reported as -0.139% (inactive).
For `C[C@H](CO)N1C[C@H](C)[C@@H](CN(C)C(=O)NC2CCCCC2)Oc2c(NC(=O)Nc3ccc(F)cc3)cccc2C1=O`, the activity (quench increase) was 3.54% (inactive).
